Results filed as inconclusive are left out. Some structures have more than one record in an assay (separate samples or runs), and their calls can disagree. Calls of active or inactive are those of the source. How the source made its calls: active means hit-call score of the fitted dose curve at least 0.9, where 1 is the maximum; inconclusive means response in the unintended direction; inactive means score below 0.9.
How the values were obtained:
[1] = ATG_XTT_Cytotoxicity: Cytotoxicity Assessment in the Attagene TRANS-FACTORIAL HepG2 Assay (AID 2283584)
Procedure, shortened: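 Cells: human HepG2, transiently transfected with MRTU reporter constructs. Exposure 24 h. Readout: XTT, cell number. Baseline/neg ctrl DMSO; loss-of-signal scored.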

[2] = TOX21_p53_BLA_p2_viability: Viability Assessment in the Tox21 HCT-116 p53 Agonism Beta-lactamase Assay, Phase 2 (AID 2283591);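 further: compound exposure lasted 16 h at 37 °C; actives lower the ATP signal meaning cytotoxicity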
Procedure, shortened: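 HCT116 p53-bla cells, 4000/well, dosed after 5 h plating (217-fold dilution of DMSO stocks) and incubated 16 h at 37C. Viability taken as cellular ATP by CellTiter-Glo luminescence after 30 min RT; signal loss marks cytotoxicity.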

[3] = molecular target: Cellular tumor antigen p53 (Homo sapiens) (UniProt P04637); assay: TOX21_p53_BLA_p2_ratio: Tox21 HCT-116 p53 Agonism Beta-lactamase Assay, Ratio, Phase 2 (AID 2283592)
Sequence of Cellular tumor antigen p53 (Homo sapiens) (P04637 whole entry, looked up): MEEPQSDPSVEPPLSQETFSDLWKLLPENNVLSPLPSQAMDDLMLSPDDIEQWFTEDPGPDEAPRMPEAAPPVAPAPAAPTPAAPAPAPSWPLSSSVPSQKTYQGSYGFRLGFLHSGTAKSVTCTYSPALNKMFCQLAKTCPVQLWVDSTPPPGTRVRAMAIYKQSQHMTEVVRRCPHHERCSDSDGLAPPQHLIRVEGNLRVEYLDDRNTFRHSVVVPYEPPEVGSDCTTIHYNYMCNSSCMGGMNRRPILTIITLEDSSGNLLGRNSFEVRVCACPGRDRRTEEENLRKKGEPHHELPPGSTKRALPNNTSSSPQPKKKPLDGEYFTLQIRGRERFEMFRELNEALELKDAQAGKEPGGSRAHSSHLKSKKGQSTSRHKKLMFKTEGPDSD
Procedure, shortened: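 Plated HCT116 p53-bla cells (4000/well) received compound after 5 h, then 16 h at 37C/5% CO2. CCF4-AM added, 2 h RT. Ratio of 460 to 530 nm emission taken as the p53 reporter signal.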

[4] = TOX21_p53_BLA_p3_viability: Viability Assessment in the Tox21 HCT-116 p53 Agonism Beta-lactamase Assay, Phase 3 (AID 2283593);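 further: cells exposed to compound for 16 h before reading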
Procedure, shortened: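 HCT116 cells, 4000/well, dosed 5 h after plating by pin transfer (217-fold dilution from DMSO stock) and incubated 16 h at 37C, 5% CO2. Viability read as ATP luminescence with CellTiter-Glo after 30 min at room temperature.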

[5] = molecular target: Cellular tumor antigen p53 (Homo sapiens) (UniProt P04637); assay: TOX21_p53_BLA_p3_ratio: Tox21 HCT-116 p53 Agonism Beta-lactamase Assay, Ratio, Phase 3 (AID 2283596)
Procedure, shortened: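 Cells were seeded at 4000/well, rested 5 h at 37C, then dosed with DMSO compound solutions (217-fold dilution) for 16 h. CCF4-AM substrate was loaded for 2 h at room temperature, and the 460/530 nm emission ratio was fitted for gain of signal versus DMSO.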

[6] = TOX21_p53_BLA_p4_viability: Viability Assessment in the Tox21 HCT-116 p53 Agonism Beta-lactamase Assay, Phase 4 (AID 2283597);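 further: hits lower the luminescence signal meaning cytotoxicity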
Procedure, shortened: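 Readout: ATP luminescence (CellTiter-Glo), measured 30 min after reagent addition at RT. The reagent followed a 2 h CCF4-AM incubation, and the cells had been exposed to compound for 16 h at 37C.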

[7] = molecular target: Cellular tumor antigen p53 (Homo sapiens) (UniProt P04637); assay: TOX21_p53_BLA_p5_ratio: Tox21 HCT-116 p53 Agonism Beta-lactamase Assay, Ratio, Phase 5 (AID 2283599)
Procedure, shortened: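 HCT-116 p53-bla cells (4000/well) plated 5 h, dosed with compound (217-fold DMSO dilution) for 16 h at 37 C; CCF4-AM substrate 2 h at room temperature. Activity is the 460/530 nm emission ratio (405 nm excitation), fitted in gain-of-signal direction versus DMSO.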

[8] = TOX21_p53_BLA_p5_viability: Viability Assessment in the Tox21 HCT-116 p53 Agonism Beta-lactamase Assay, Phase 5 (AID 2283600)
Procedure, shortened: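 Workflow: seed 4000 cells per well, wait 5 h, add compounds (DMSO, 217-fold dilution), incubate 16 h, load CCF4-AM 2 h, add CellTiter-Glo, read luminescence after 30 min.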

Measured: AC50

C=Cc1ccc(C)cc1
inactive: all assays above

CCOC(=O)CC(C)O (configuration not stated)
inactive: [1]

CCCC(=O)OC(C)(C)Cc1ccccc1
inactive: all assays above

Nc1ccc(N)c2c1C(=O)c1ccccc1C2=O
active: [3] 7.9 µM
inactive: all other assays above

CC1(C)C2=CCCC(C)(C)[C@]23CC[C@H]1C3
inactive: all assays above

C=CCCCCCCCCCC
inactive: all assays above

OCc1cccc(Oc2ccccc2)c1
inactive: all assays above

C=CC(=O)OCCCC
inactive: all assays above

OCCCCC(O)CO (configuration not stated)
inactive: all assays above

Cc1ncc([N+](=O)[O-])n1CCO
inactive: all assays above

C=CC(=C)CCCC(C)(C)OC(C)=O
inactive: [1]

Cc1ncc[nH]1
not listed: [8]
inactive: all other assays above

CC=Cc1ccc(OC)c(OC)c1
inactive: [1]

CCCCCCCC(=O)OCC(O)CO (configuration not stated)
inactive: all assays above

OCCOCCN1CCN(C2=Nc3ccccc3Sc3ccccc32)CC1
inactive: all assays above

CCC(C)c1cc([N+](=O)[O-])cc([N+](=O)[O-])c1OC(=O)OC(C)C (configuration not stated)
active: [3] 7.55 µM | [5] 35.3 µM | [7] 36.9 µM
inactive: all other assays above

C=C(C#N)C(=O)OCC
inactive: all assays above

N[C@@H](Cc1cc(I)c(Oc2cc(I)c(O)c(I)c2)c(I)c1)C(=O)O
inactive: [1] | [2] | [3] | [4] | [5] | [8]
active: [3] 43.6 µM | [7] 39.3 µM

CCOC(=O)C(C#N)=C(c1ccccc1)c1ccccc1
inactive: all assays above

COc1ccc(COC(C)=O)cc1
inactive: [1]

CCCCCCOC(=O)CCC
not listed: [8]
inactive: all other assays above

CCOc1ccc(NC(=O)CC(C)O)cc1 (configuration not stated)
inactive: all assays above

CC(=O)Nc1ccc(C(=O)CCl)cc1
inactive: [1] | [2] | [3] | [4] | [5] | [7] | [8]
active: [3] 76.7 µM | [5] 29.9 µM | [7] 20.9 µM

O=CCc1ccccc1
not listed: [7]
inactive: all other assays above

C/C=C(\C)C(=O)OCCc1ccccc1
not listed: [7] | [8]
inactive: all other assays above

CCCCCCC(O)CCCCCCCCCCC(=O)O (configuration not stated)
inactive: [1]

CCCCCCCCCC(C)C=O (configuration not stated)
inactive: all assays above

CCCCCCCCCCCCS(=O)(=O)Cl
inactive: [1]

CSc1c(Cl)c(Cl)c(Cl)c(Cl)c1Cl
active: [4] 45.9 µM
inactive: all other assays above

CCCCCCOC(=O)C(C)C
inactive: [1] | [2] | [3] | [4] | [7]

NC1CCCCC1N (configuration not stated)
not listed: [5] | [6]
inactive: all other assays above

[Cl][Au]([Cl])[Cl]
active: [2] 45.6 µM | [3] 74.1 µM | [4] 75.1 µM | [6] 70.7 µM
inactive: [1] | [7] | [8]

OCC#CCO
not listed: [6]
inactive: all other assays above
